Measured values as given in PubChem BioAssay (NCATS).
Inconclusive results are not listed. Activity calls are given as the source filed them. Calls come from the whole dose curve; as a rule, active = well fitted cell-killing curve with a large enough effect; inconclusive = small, poorly fitted or top-dose-only effect, or effect the other way; inactive = flat fitted curve, though single readings scatter.
% is set by controls: 0 for no effect and ±100 for the full control effect; potency is the fitted concentration of half-maximal effect.

Each molecule was assayed on Tov-21-G (assay: Primary qHTS to identify gynecologic anti-cancer compounds using libraries of approved drugs and bioactive compounds (AID 1345084; note: nearly all actives have a fitted effect of over 55% in size)). Settings: Gynecologic cancer cell panel viability, ATPlite luminescence, 48 h; series mostly up to 57.5 µM; activity change, negative = cytotoxicity: at the top concentration.
Summary of the method: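 Cells, 1,000 per well, were allowed to settle for 16 h at 37 C before compound addition. Five concentrations were tested for 48 h, and viability was read by ATPlite luminescence after 15 min at room temperature.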
`N#CC(CCCN1CCC(O)(c2ccc(Cl)cc2)CC1)(c1ccccc1)c1ccccc1` was tested, and the “activity change, negative = cytotoxicity” value was -16.8% (inactive).
For `Cc1cc2occ(CN(C)CCN(C)Cc3cn(-c4cccc(C(F)(F)F)c4)c4ccccc34)c(=O)c2cc1C`, the Potency was 28.2 µM (active).
With `COc1ccc(-c2cc3onc(-c4ccncc4)c3c(=O)n2C)cc1` the “activity change, negative = cytotoxicity” value was -14.2% (inactive).
For `CCOC(=O)N1CCC(CN(Cc2ccc(Cl)cc2)Cc2ccc([N+](=O)[O-])s2)C1` (centres undefined), the “activity change, negative = cytotoxicity” value was 8.74% (inactive).
In the case of `Cn1ncc(Cl)c1-c1cc(C(=O)N[C@H](CN)Cc2ccc(F)c(F)c2)oc1Cl`, the Potency is reported as 0.708 µM (active).
With `COC1CC/C=C(\C)C(=O)Nc2cc(O)cc(c2)CC(C)CC(OC)C(O)C(C)/C=C(\C)C1OC(N)=O` (centres undefined) the Potency was 3.98 µM (active).
For `Cn1ncnc1[C@H]1c2n[nH]c(=O)c3cc(F)cc(c23)N[C@@H]1c1ccc(F)cc1`, the “activity change, negative = cytotoxicity” value was -27.3% [at 25.3 µM] (inactive).
`Cc1ccc(O)cc1Nc1ccnc(Nc2cccc(C(N)=O)c2)n1` was tested, and the Potency was 10 µM (active).
`COc1cc(O)c2c(c1)C1OC1C[C@H](O)[C@H](O)C(=O)/C=C\C[C@H](C)OC2=O` (some centres undefined) was tested, and the Potency was 17.8 µM (active).
With `C=C[C@@]1(C)CCC2C(=CCC3[C@]2(C)CCC[C@@]3(C)C(=O)O)C1` (some centres undefined) the “activity change, negative = cytotoxicity” value was -16.2% (inactive).
`Nc1ncnc2c1c(-c1ccc(Oc3ccccc3)cc1)nn2[C@@H]1CCCNC1` was tested, and the “activity change, negative = cytotoxicity” value was -25.6% (inactive).
`CCc1cc(C(N)=O)ccc1-n1nc(C(C)C)c2c(-n3cnc(-c4cnn(C)c4)c3)ccnc21` was tested, and the Potency was 3.55 µM (active).
With `C=C1C(=O)O[C@H]2C3=C(C)CCC[C@]3(C)C(=O)C[C@@H]12` the Potency was 20 µM (active).
In the case of `Cc1ccc(C(C)C)c(O[C@@H]2O[C@H](CO)[C@@H](O)[C@H](O)[C@H]2O)c1`, the “activity change, negative = cytotoxicity” value is reported as 2.27% [at 38.5 µM] (inactive).
